For orientation: AC50 means the midpoint of the concentration-response curve, whichever way the signal moves.

Each structure is given as a SMILES string. About 5,700 (36%) of roughly 16,000 compounds were called active. Not shown: some 24% with an inconclusive outcome. Some of the results follow. Values without a mark were called inactive. The call rests on the fitted dose curve; in most records, active means well fitted curve in the direction sought with a large enough effect; inconclusive means small, poorly fitted or top-dose-only effect, or effect the other way; inactive means no such curve, though single readings can be large or run the other way.
On the % scale 0 is the no-effect control and ±100 the full control effect.

Cytochrome P450 1A2 (Homo sapiens), sequence (P05177 whole entry, looked up): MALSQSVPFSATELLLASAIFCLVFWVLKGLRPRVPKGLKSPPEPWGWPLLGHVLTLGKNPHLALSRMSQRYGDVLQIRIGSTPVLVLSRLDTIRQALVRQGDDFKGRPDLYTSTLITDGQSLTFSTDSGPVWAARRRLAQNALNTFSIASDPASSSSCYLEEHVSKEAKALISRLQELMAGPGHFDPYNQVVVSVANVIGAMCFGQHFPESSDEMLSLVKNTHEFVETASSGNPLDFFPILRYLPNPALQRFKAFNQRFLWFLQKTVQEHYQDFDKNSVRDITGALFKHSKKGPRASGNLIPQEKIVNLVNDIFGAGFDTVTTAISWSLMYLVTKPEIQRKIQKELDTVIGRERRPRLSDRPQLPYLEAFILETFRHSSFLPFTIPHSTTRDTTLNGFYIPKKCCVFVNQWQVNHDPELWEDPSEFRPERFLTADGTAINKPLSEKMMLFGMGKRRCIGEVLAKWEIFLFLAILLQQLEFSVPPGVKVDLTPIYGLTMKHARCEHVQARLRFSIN

This assay concerns the target Cytochrome P450 1A2 (Homo sapiens) (UniProt P05177). The assay can be described thus: Cytochrome panel assay with activity outcomes. As to conditions: recombinant CYP, pro-luciferin dealkylation, luminescence, p450-cyp1a2; series mostly up to 57.1 µM.
`O=C(NCc1cccnc1)C1COc2ccccc2O1` (configuration not stated): the AC50 was 15.8 µM (active).

With `CCn1ncc(/C=C/C(=O)NCc2cn(C)nc2C)c1C`, the AC50 entry was “inactive”.

As for `CCn1c(-c2ccoc2C)n[nH]c1=S`, the AC50 is 22.4 µM (active).

As to `C/C(CCC(=O)OC[C@@H]1O[C@H](C#Cc2ccccc2)C=C[C@@H]1Oc1ccc(C)cc1)=N/O[C@@H](C)c1cc(-c2c(C)cc(C)cc2C)no1`, the activity, negative = inhibition was -4.43% [at 11.4 µM].

Turning to `Cc1cc(C)cc(N(C(=O)Cc2cccs2)C(C(=O)NC2CCCCC2)c2ccccn2)c1` (configuration not stated), the AC50 entry was “inactive”.

In the case of `Cc1noc(N)c1C(=O)Nc1ccc(F)cc1`, the AC50 was 8.91 µM (active).

`COc1cccc(-c2ccc3ncnc(N(C)C)c3c2)c1`: the AC50 is 0.794 µM (active).

Take `C#CCSc1nnc(-c2sc(-c3ccccc3)nc2C)n1C`: the AC50 is 4.47 µM (active).

In the case of `CC(C)NC(=O)N1CCC2(CC1)CCN(C(=O)c1cnccn1)CC2`, the AC50 result was “inactive”.

Regarding `N=C(N)SCCc1ccc(OCc2ccc([N+](=O)[O-])cc2)cc1`, the concentration at half-maximal activity (AC50) is 31.6 µM (active).

Consider `Cc1ncc([N+](=O)[O-])n1CC(=O)NCc1ccccc1`, for which the AC50 result was “inactive”.

For `CCN(CC)c1ccc(SS(=O)(=O)O)cc1`, the AC50 entry was “inactive”.

For the molecule `Fc1cccc(NC(=S)NCCCN2CCOCC2)c1`, the AC50 result was “inactive”.

As to `O=C(CSc1nnc2c(n1)[nH]c1ccc(F)cc12)OCc1ccccc1`, the AC50 is 0.501 µM (active).

Take `CC(Cc1ccccc1)N/C=C1\CC(=O)NC1=O` (configuration not stated): the AC50 result is “inactive”.

Turning to `CS(=O)(=O)Nc1cccc(-c2cc(NCc3ccccc3)ncn2)c1`, the AC50 is 12.6 µM (active).

As for `COc1cc(C(=O)NCc2cccc3ccccc23)cc(Cl)c1OC`, the AC50 is 10 µM (active).

`CN(Cc1ccco1)c1ncnc2ccc(-c3ccccc3C(F)(F)F)cc12`: the AC50 is 5.01 µM (active).

Consider `Cn1c(=O)[nH]c(=O)c2c1nc(CN1CCOCC1)n2CCCO`, for which the AC50 entry is “inactive”.

As to `O=C(c1ccco1)N1CCC[C@@]2(CCN(Cc3ccccc3)C2)C1`, the AC50 result was “inactive”.

In the case of `COc1ccc(NC(=O)CCSc2cc(C)c3ccccc3n2)cc1`, the AC50 is 7.08 µM (active).

As for `CN=c1nc(-c2ccccc2)n(-c2ccccc2)s1`, the AC50 was 5.01 µM (active).

`CO[C@]1(NC(=O)Cc2cccs2)C(=O)N2C(C(=O)O)=C(COC(N)=O)CS[C@H]21`: the AC50 entry is “inactive”.

For `CCS(=O)(=O)c1ccc2oc(Nc3cc(C)cc(C)c3)nc2c1`, the AC50 was 5.01 µM (active).

Turning to `CCNC(=S)NNC(=O)Cc1ccccc1`, the AC50 entry is “inactive”.

With `CO[C@]1(NC(=O)C2SC(=C(C(N)=O)C(=O)O)S2)C(=O)N2C(C(=O)O)=C(CSc3nnnn3C)CS[C@H]21` (some centres not stated), the AC50 result was “inactive”.

With `CO[C@H]1COC(=O)CCC[C@@H](C)[C@H](OC)COC(=O)[C@@H](C)NC(=O)C/C=C\[C@@H]1C`, the activity, negative = inhibition was 3.63% [at 11.4 µM].
